Experimental data: PubChem BioAssay (EPA / NIEHS)
Results filed as inconclusive are left out. Some compounds were tested as several samples or in several runs, with calls that do not always agree. Active and inactive are the calls of the source. The calls were made as follows, unless noted: active = hit-call score of the fitted dose curve at least 0.9, where 1 is the maximum; inconclusive = response in the unintended direction; inactive = score below 0.9.

Key:
[1] = target: Estrogen receptor beta (Homo sapiens) (UniProt Q92731); test: OT_ER_ERbERb_1440: Odyssey Thera (OT) 24-hour HEK293T Protein-Complementation Assay for Estrogen Receptor-beta/-beta Homodimer (AID 2283380);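 also: fluorescence gain from ER beta LBD homodimer complementation read by laser scanning cytometry; scored as signal increase over DMSO baseline for both agonists and antagonists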
Estrogen receptor beta (Homo sapiens), sequence (Q92731 whole entry, looked up, the tested form may be a part): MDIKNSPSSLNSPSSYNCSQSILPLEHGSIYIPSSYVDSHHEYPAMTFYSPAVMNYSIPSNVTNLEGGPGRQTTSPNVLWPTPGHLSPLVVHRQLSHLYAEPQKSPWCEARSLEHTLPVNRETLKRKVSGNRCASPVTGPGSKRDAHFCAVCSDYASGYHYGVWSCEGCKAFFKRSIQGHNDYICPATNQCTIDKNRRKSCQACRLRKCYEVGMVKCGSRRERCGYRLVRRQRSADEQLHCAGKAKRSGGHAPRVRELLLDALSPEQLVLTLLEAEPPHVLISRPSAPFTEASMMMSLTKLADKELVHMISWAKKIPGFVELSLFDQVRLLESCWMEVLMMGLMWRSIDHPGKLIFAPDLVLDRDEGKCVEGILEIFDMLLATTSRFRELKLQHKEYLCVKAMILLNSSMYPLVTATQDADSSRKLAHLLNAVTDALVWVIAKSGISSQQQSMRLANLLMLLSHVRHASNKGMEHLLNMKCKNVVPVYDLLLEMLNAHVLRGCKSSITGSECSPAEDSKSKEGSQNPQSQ
Outline: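 HEK293T cells stably expressing human ER-beta LBD (aa 310-547) PCA homodimer pair, dosed 24 h; formaldehyde-fixed, Draq5-stained. Readout: increase in nuclear (agonist) or nuclear plus cytoplasmic (antagonist) fluorescence intensity versus DMSO, gain-of-signal fitting.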

[2] = target: Estrogen receptor (Homo sapiens) (UniProt P03372); test: OT_ERa_GFPERaERE_0480: Odyssey Thera (OT) 8-hour HeLa Transcription Induction Assay for Estrogen Receptor (AID 2283381; active = hit-call score of the fitted dose curve at least 0.9, where 1 is the maximum; inactive = score below 0.9)
Estrogen receptor (Homo sapiens), sequence (P03372 whole entry, looked up): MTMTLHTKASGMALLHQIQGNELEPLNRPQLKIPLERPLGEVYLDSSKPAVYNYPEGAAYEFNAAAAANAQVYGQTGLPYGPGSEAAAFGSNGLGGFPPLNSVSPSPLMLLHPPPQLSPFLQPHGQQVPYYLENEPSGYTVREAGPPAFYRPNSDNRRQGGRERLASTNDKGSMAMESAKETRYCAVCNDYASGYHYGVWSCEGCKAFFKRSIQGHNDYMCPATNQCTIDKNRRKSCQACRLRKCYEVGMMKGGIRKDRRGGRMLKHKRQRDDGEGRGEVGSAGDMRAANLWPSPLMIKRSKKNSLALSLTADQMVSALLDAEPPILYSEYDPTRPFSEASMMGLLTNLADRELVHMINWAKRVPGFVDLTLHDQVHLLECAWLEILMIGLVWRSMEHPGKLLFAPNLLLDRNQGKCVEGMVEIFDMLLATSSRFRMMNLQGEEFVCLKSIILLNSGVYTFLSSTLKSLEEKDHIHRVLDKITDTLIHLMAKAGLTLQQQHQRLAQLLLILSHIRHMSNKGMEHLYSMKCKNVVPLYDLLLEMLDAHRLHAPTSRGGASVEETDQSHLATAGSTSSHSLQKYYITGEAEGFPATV
Outline: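 Human cervical HeLa cells were treated for 8 hours, after which ERE-driven GFP induction was measured by fluorescence microscopy; increases over DMSO baseline defined activity.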

[3] = target: Estrogen receptor (Homo sapiens) (UniProt P03372); test: OT_ERa_GFPERaERE_0120: Odyssey Thera (OT) 2-hour HeLa Transcription Induction Assay for Estrogen Receptor (AID 2283382)
Outline: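 Cells (human cervical HeLa) receive compound, incubate 2 hours, then are imaged for fluorescent reporter induction. Images are quantified by high content analysis, and activity is fitted as gain of signal against DMSO.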

[4] = target: Retinoic acid receptor RXR-alpha (Homo sapiens) (UniProt P19793); test: OT_NURR1_NURR1RXRa_0480: Odyssey Thera (OT) 8-hour HEK293T Protein Complementation Assay for Nurr1/retinoid X receptor (RXR) (AID 2283385)
Retinoic acid receptor RXR-alpha (Homo sapiens), sequence (P19793 whole entry, looked up, the tested form may be a part): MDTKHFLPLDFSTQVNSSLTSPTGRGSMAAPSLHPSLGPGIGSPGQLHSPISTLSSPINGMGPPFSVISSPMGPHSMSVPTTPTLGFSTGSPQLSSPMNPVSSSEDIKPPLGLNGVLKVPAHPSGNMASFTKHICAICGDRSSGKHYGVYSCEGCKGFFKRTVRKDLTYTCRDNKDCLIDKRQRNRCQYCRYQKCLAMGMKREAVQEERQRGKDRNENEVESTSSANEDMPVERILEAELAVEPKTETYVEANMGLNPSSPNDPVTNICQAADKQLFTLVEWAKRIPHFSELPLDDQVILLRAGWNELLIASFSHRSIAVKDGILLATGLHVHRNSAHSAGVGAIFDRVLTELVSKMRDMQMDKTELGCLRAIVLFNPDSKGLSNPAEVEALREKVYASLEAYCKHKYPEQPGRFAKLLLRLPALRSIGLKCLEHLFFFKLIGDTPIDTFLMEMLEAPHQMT
Outline: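 Interaction of bait and prey reconstitutes a functional reporter, whose fluorescence was measured in HEK293T cells dosed with compound for 8 hours. Signal gain relative to DMSO defined the single endpoint.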

[5] = target: Retinoic acid receptor RXR-alpha (Homo sapiens) (UniProt P19793); test: OT_NURR1_NURR1RXRa_1440: Odyssey Thera (OT) 24-hour HEK293T Protein Complementation Assay for Nurr1/retinoid X receptor (RXR) (AID 2283386)
Outline: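 Steps: fragment-tagged Nurr1 and RXRα expressed in HEK293T; compounds added; after 24 h, complemented reporter quantified by fluorescence intensity; signal increase over DMSO fitted as the single endpoint.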

[6] = target: Peroxisome proliferator-activated receptor gamma (Homo sapiens) (UniProt P37231); test: OT_PPARg_PPARgSRC1_0480: Odyssey Thera (OT) 8-hour Protein-Complementation Assay for Peroxisome Proliferator-activated Receptor Gamma / SRC-1 Co-activator (AID 2283387);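 also: nuclear to cytoplasmic split Venus YFP fluorescence ratio reporting PPARg SRC-1 interaction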
Peroxisome proliferator-activated receptor gamma (Homo sapiens), sequence (P37231 whole entry, looked up, the tested form may be a part): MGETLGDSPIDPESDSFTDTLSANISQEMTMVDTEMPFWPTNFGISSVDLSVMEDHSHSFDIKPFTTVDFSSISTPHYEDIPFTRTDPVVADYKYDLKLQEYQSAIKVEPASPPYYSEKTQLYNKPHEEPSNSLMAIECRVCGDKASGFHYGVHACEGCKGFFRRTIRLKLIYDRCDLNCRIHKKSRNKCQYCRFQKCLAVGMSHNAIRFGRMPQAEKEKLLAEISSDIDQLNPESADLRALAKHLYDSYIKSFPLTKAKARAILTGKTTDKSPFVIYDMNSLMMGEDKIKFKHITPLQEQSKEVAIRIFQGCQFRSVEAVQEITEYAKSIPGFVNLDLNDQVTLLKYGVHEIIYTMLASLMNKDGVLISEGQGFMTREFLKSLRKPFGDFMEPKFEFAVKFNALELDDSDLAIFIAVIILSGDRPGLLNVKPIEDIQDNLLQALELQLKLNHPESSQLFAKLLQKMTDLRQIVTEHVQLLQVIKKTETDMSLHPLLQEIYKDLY
Outline: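 Protein-fragment complementation in HEK293T: Venus YFP halves (residues 1-158, 159-239, mutated to IFP1/IFP2) fused to PPARg/SRC-1. 8 h exposure; N/C ratio at 488 nm; DMSO negative control.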

[7] = target: Peroxisome proliferator-activated receptor gamma (Homo sapiens) (UniProt P37231); test: OT_PPARg_PPARgSRC1_1440: Odyssey Thera (OT) 24-hour Protein-Complementation Assay for Peroxisome Proliferator-activated Receptor Gamma/ SRC-1 Co-activator (AID 2283388);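 also: nuclear to cytoplasmic ratio of reconstituted Venus YFP fluorescence in fixed imaged cells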
Outline: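 Transient HEK293T, YFP fragments 1-158/159-239 (mutant IFP1/IFP2) fused to PPARg/SRC-1; 24 h dosing; fix 4% formaldehyde, Draq5; Opera imaging 488/635 nm; N/C ratio, gain vs DMSO.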

[8] = read-out: Tumor necrosis factor receptor superfamily member 6 (Homo sapiens) (UniProt P25445); test: LTEA_HepaRG_FAS: Life Technologies and Expression Analysis (LTEA) Assay for Fas cell surface death receptor (FAS) using HepaRG (AID 2283447; active = hit-call score of the fitted dose curve at least 0.9, where 1 is the maximum; inactive = score below 0.9); details: mRNA level, 48 h; actives raise or lower the signal
Outline: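 Differentiated human HepaRG cells, pre-cultured 48 h, were exposed in duplicate for 48 h to 8-point half-log concentrations (top 100 uM, 0.5% DMSO) in serum-free induction medium; FAS mRNA measured by qRT-PCR, normalized to ACTB/GAPDH/POLR2A, bidirectional fit versus DMSO.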

[9] = target: Bile acid receptor (Homo sapiens) (UniProt Q96RI1); test: OT_FXR_FXRSRC1_0480: Odyssey Thera (OT) 8-hour HEK293T Protein-Complementation Assay for Farnesoid X receptor/SRC-1 Co-activator (AID 2283383)
Bile acid receptor (Homo sapiens), sequence (Q96RI1 whole entry, looked up, the tested form may be a part): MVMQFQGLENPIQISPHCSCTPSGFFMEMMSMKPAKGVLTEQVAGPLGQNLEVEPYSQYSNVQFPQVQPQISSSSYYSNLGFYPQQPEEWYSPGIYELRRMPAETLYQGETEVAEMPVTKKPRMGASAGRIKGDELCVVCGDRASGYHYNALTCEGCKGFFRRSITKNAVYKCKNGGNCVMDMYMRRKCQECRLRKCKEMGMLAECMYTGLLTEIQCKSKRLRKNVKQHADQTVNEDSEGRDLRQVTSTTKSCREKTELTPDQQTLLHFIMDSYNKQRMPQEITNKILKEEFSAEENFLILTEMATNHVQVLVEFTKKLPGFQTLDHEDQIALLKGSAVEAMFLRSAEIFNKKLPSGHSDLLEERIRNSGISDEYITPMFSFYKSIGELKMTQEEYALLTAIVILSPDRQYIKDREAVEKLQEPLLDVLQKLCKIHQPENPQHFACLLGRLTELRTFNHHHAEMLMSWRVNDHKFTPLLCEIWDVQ
Outline: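 PCA, HEK293T, 8 h compound exposure; FXR–SRC-1 binding reconstitutes split reporter; fluorescence intensity; positive-direction fit vs DMSO.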

[10] = CEETOX_H295R_11DCORT: CeeTox H295R High-throughput Steroidogenesis Assay for 11-Deoxycortisol (11DCORT) (AID 2283432; active = hit-call score of the fitted dose curve at least 0.9, where 1 is the maximum; inactive = score below 0.9;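 as to AC50: human adrenal H295R cells prestimulated with 10 µM forskolin for 48 h; 11-deoxycortisol secreted into the medium measured by LC-MS/MS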); details: actives raise or lower the signal
Outline: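 Adrenal carcinoma line H295R, run per OECD 456 with minor changes, was forskolin-stimulated (10 uM, 48 h) before a 48 h chemical exposure at 0.1% DMSO. Secreted 11-deoxycortisol was quantified by HPLC-MS/MS.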

[11] = CEETOX_H295R_OHPREG: CeeTox H295R High-throughput Steroidogenesis Assay for OH-Pregnenolone (OHPREG) (AID 2283434; active = hit-call score of the fitted dose curve at least 0.9, where 1 is the maximum; inactive = score below 0.9); details: actives raise or lower the signal
Outline: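 Readout: HPLC-MS/MS of 17alpha-hydroxypregnenolone in medium after 48 h chemical exposure of H295R cells pretreated with forskolin. Values fitted bidirectionally relative to DMSO; chemicals reducing viability to 20–70% were retested after 10-fold dilution.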

[12] = CEETOX_H295R_OHPROG: CeeTox H295R High-throughput Steroidogenesis Assay for OH-Progesterone (OHPROG) (AID 2283435; active = hit-call score of the fitted dose curve at least 0.9, where 1 is the maximum; inactive = score below 0.9;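 as to AC50: human adrenal H295R cells primed 48 h with 10 µM forskolin; 17alpha-hydroxyprogesterone secreted into medium measured by HPLC-MS/MS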); details: actives raise or lower the signal
Outline: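 Steps: seed H295R cells and adhere overnight; stimulate with 10 uM forskolin for 48 h; replace with chemical-containing medium (0.1% DMSO) for 48 h; extract medium with MTBE; quantify 17alpha-hydroxyprogesterone by reverse-phase C18 HPLC-MS/MS against a 7-point curve.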

[13] = CEETOX_H295R_CORTISOL: CeeTox H295R High-throughput Steroidogenesis Assay for Cortisol (AID 2283438; active = hit-call score of the fitted dose curve at least 0.9, where 1 is the maximum; inactive = score below 0.9); details: actives raise or lower the signal
Outline: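 Cortisol synthesis by H295R cells is measured 48 h after chemical dosing, following a 48 h stimulation with 10 uM forskolin. Hormone is extracted and quantified by HPLC-MS/MS, and activity is fitted bidirectionally against the DMSO control.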

[14] = CEETOX_H295R_DOC: CeeTox H295R High-throughput Steroidogenesis Assay for DOC (AID 2283439; active = hit-call score of the fitted dose curve at least 0.9, where 1 is the maximum; inactive = score below 0.9); details: actives raise or lower the signal
Outline: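 Steps: seed H295R, adhere overnight; 10 uM forskolin 48 h; replace with chemical medium (0.1% DMSO) 48 h; collect medium, MTBE extraction, HPLC-MS/MS for DOC. Viability then checked by MTT; cytotoxic chemicals diluted until viability ≥70%.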

[15] = CEETOX_H295R_ESTRADIOL: CeeTox H295R High-throughput Steroidogenesis Assay for Estradiol (AID 2283440; active = hit-call score of the fitted dose curve at least 0.9, where 1 is the maximum; inactive = score below 0.9;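 also: estradiol secreted into medium quantified by LC-MS/MS after dansyl derivatisation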); details: actives raise or lower the signal
Outline: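 Following OECD 456 with minor changes, H295R cells received 10 uM forskolin for 48 h and then test chemical for 48 h. Hormone output was read by HPLC-MS/MS, with cytotoxic concentrations diluted until MTT viability reached ≥70%.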

[16] = CEETOX_H295R_ESTRONE: CeeTox H295R High-throughput Steroidogenesis Assay for Estrone (AID 2283441; active = hit-call score of the fitted dose curve at least 0.9, where 1 is the maximum; inactive = score below 0.9); details: actives raise or lower the signal
Outline: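 Estrone secreted into medium quantified by LC-MS/MS after dansyl chloride derivatization, following 48 h chemical exposure (0.1% DMSO final) of forskolin-prestimulated (10 uM, 48 h) H295R cells; gain or loss fitted against DMSO; MTT viability in same wells.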

[17] = CEETOX_H295R_PROG: CeeTox H295R High-throughput Steroidogenesis Assay for Progesterone (PROG) (AID 2283442; active = hit-call score of the fitted dose curve at least 0.9, where 1 is the maximum; inactive = score below 0.9;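 as to AC50: human H295R adrenal cells primed with 10 µM forskolin before dosing; progesterone secreted into medium by H295R cells measured by HPLC-MS/MS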); details: actives raise or lower the signal
Outline: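 Adrenal H295R line, forskolin-stimulated (10 uM, 48 h) before dosing. 48 h exposure, 0.1% DMSO vehicle. Secreted progesterone by reverse-phase HPLC with ESI+ MS/MS quantification; DMSO-normalised bidirectional curve fit.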

[18] = target: Bile acid receptor (Homo sapiens) (UniProt Q96RI1); test: OT_FXR_FXRSRC1_1440: Odyssey Thera (OT) 24-hour HEK293T Protein-Complementation Assay for Farnesoid X receptor/SRC-1 Co-activator (AID 2283384)
Outline: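 Measures ligand-driven FXR–SRC-1 co-activator recruitment in HEK293T via fragment complementation, fluorescence intensity at 24 h. DMSO served as negative control and baseline for gain-of-signal fitting.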

Measured: AC50

Cc1ccc(N(C)C)cc1
inactive: [1] | [2] | [3] | [4] | [5] | [6] | [7] | [8]

CCCCc1ccc2c(n1)[C@@H](c1ccc(OC)cc1C[C@H](C)C(=O)O)[C@H](C(=O)O)[C@H]2c1ccc2c(c1)OCO2
inactive: [1] | [2] | [3] | [9] | [4] | [5] | [7] | [8]

CCCCCCCC=O
inactive: [1] | [2] | [3] | [4] | [5] | [6] | [7] | [8]

NS(=O)(=O)c1cc2c(cc1Cl)NCNS2(=O)=O
inactive: [1] | [2] | [3] | [9] | [4] | [5] | [7] | [8]

C1CCC(SSC2CCCCC2)CC1
active: [4] 79.5 µM
inactive: [1] | [2] | [3] | [4] | [5] | [6] | [7] | [8]

CC1=C(/C=C/C(C)=C/C=C/C(C)=C/CO)C(C)(C)CCC1
inactive: [1] | [2] | [3] | [4] | [5] | [6] | [7] | [8]
active: [4] 18.5 µM | [5] 79.3 µM

COCCOC[C@H](CC1(C(=O)NC2CCC(C(=O)O)CC2)CCCC1)C(=O)Oc1ccc2c(c1)CCC2 (stereo partly drawn)
inactive: [1] | [2] | [3] | [4] | [5] | [7] | [8]

CCCCCCOCCO
inactive: [1] | [2] | [3] | [4] | [5] | [7] | [8]

Cc1c(C(=O)O)c(O)cc2c1C(=O)c1c(O)c([C@@H]3O[C@H](CO)[C@@H](O)[C@H](O)[C@H]3O)c(O)c(O)c1C2=O
inactive: [1] | [2] | [3] | [9] | [4] | [5] | [7] | [10] | [11] | [12] | [13] | [14] | [15] | [16] | [17] | [8]
active: [4] 50 µM

CCCCCCC(=O)OCC
inactive: [1] | [2] | [3] | [4] | [6] | [7] | [8]

Nc1ccccc1N
active: [8] 50 µM
not listed: [9] | [18]
inactive: all other assays above

CCCCC(CC)COC(=O)CC(C(=O)OCC(CC)CCCC)S(=O)(=O)O (stereo not drawn)
inactive: [1] | [4] | [6] | [7]
active: [2] 22.8 µM | [3] 21.3 µM | [8] 83.5 µM

CC(C)(C)c1cc(O)c(C(C)(C)C)cc1O
inactive: [1] | [2] | [3] | [4] | [5] | [6] | [7]
active: [5] 33.3 µM | [8] 81.7 µM

Cc1ccc(C(C)C)c(O)c1
inactive: [1] | [2] | [3] | [4] | [5] | [7] | [8]

CC(C)c1ccc(C(=O)N=C(N)N)cc1S(C)(=O)=O
active: [8] 0.669 µM
inactive: [1] | [2] | [3] | [4] | [5] | [6] | [7]

C[C@]12C=CC(=O)C=C1CC[C@@H]1[C@@H]2C(=O)C[C@@]2(C)[C@H]1CC[C@]2(O)C(=O)CO
inactive: [1] | [2] | [3] | [5] | [6] | [7] | [12] | [15] | [16] | [8]

O=C(N[C@@H](Cc1ccccc1)[C@@H](O)C(=O)N1C[C@@H](O)[C@@H](O)C1)c1cc2cc(Cl)ccc2[nH]1
inactive: [1] | [2] | [3] | [4] | [5] | [6] | [7] | [8]

Nc1ccc2c(c1)C(=O)c1ccccc1C2=O
active: [12] 7.84 µM | [17] 6.71 µM
inactive: [2] | [3] | [6] | [7] | [10] | [11] | [13] | [14] | [8]

CNCc1cc(F)ccc1Oc1ccc(Cl)c(Cl)c1
inactive: [1] | [6] | [7] | [8]
active: [2] 75.6 µM | [3] 70.5 µM

CC(CO)OC(C)CO (stereo not drawn) (tested in a mixture with another compound)
inactive: [2] | [3] | [18] | [4] | [5] | [7] | [8]

NC(=O)Cn1c(=O)cc(CCN2CCN(c3nccc4sccc34)CC2)c2ccc(F)cc21
active: [10] 27.6 µM | [11] 25 µM | [12] 7.83 µM | [13] 25 µM | [14] 16.9 µM | [17] 2.02 µM
inactive: [2] | [3] | [9] | [18] | [6] | [7] | [8]

CCCc1cc(=O)[nH]c(=S)[nH]1
inactive: [2] | [3] | [4] | [5] | [6] | [7] | [8]
